Inconclusive results are not listed. The source made the active and inactive calls. Calls come from the whole dose curve; as a rule, active = well fitted curve in the direction sought with a large enough effect; inconclusive = small, poorly fitted or top-dose-only effect, or another doubt; inactive = no such curve, though single readings can be large; an effect the other way counts as inactive or inconclusive.
Key:
[1] = Quantitative High-Throughput drug screen in 47 multiple myeloma cell lines against the NCATS MIPE library collection: KMS26_JCRB cell viability assay (AID 1918975); note: nearly all actives have a fitted effect of over 45% in size
Summary of the method: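 Viability readout: CellTiter-Glo luminescence following 5 min room-temperature incubation with reagent. Prior exposure: 48 h, 37C, humidified 5% CO2, 500 cells per well.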

[2] = Quantitative High-Throughput drug screen in 47 multiple myeloma cell lines against the NCATS MIPE library collection: NCIH929_DSMZ cell viability assay (AID 1918978); note: nearly all actives have a fitted effect of over 35% in size
Summary of the method: (§1)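 ATP-based luminescence (CellTiter-Glo, 5 min RT incubation) quantified surviving cells following two days' treatment with MIPE 4.0 agents at 37 °C, 5% CO2.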

[3] = Quantitative High-Throughput drug screen in 47 multiple myeloma cell lines against the NCATS MIPE library collection: OCIMY1_PLB cell viability assay (AID 1918979); note: nearly all actives have a fitted effect of over 35% in size;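 for viability: series mostly up to about 46 µM; 100% = DMSO-only wells and 0% = cell-free media-only wells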
Summary of the method: as §1

[4] = Quantitative High-Throughput drug screen in 47 multiple myeloma cell lines against the NCATS MIPE library collection: OPM1_PLB cell viability assay (AID 1918989); note: nearly all actives have a fitted effect of over 40% in size
Summary of the method: as §1

[5] = Quantitative High-Throughput drug screen in 47 multiple myeloma cell lines against the NCATS MIPE library collection: SKMM1_PLB cell viability assay (AID 1919863); details: SKMM1 myeloma viability, CellTiter-Glo ATP, 48 h; viability: hits give low values; note: nearly all actives have a fitted effect of over 35% in size; for viability: series mostly up to about 46 µM
Summary of the method: as §1

[6] = Quantitative High-Throughput drug screen in 47 multiple myeloma cell lines against the NCATS MIPE library collection: XG6_PLB cell viability assay (AID 1919865); note: nearly all actives have a fitted effect of over 40% in size
Summary of the method: as §1

[7] = Quantitative High-Throughput drug screen in 47 multiple myeloma cell lines against the NCATS MIPE library collection: VP6_DJ cell viability assay (AID 1919867); note: nearly all actives have a fitted effect of over 40% in size
Summary of the method: as §1

[8] = Quantitative High-Throughput drug screen in 47 multiple myeloma cell lines against the NCATS MIPE library collection: MM1R_ATCC cell viability assay (AID 1918981); note: nearly all actives have a fitted effect of over 35% in size
Summary of the method: as §1

[9] = Quantitative High-Throughput drug screen in 47 multiple myeloma cell lines against the NCATS MIPE library collection: LP1_DSMZ cell viability assay (AID 1918982); note: nearly all actives have a fitted effect of over 35% in size
Summary of the method: as §1

[10] = Quantitative High-Throughput drug screen in 47 multiple myeloma cell lines against the NCATS MIPE library collection: KMS34_JCRB cell viability assay (AID 1918985); note: nearly all actives have a fitted effect of over 40% in size
Summary of the method: as §1

[11] = Quantitative High-Throughput drug screen in 47 multiple myeloma cell lines against the NCATS MIPE library collection: OCIMY7_PLB cell viability assay (AID 1918987); note: nearly all actives have a fitted effect of over 65% in size
Summary of the method: as §1

[12] = Quantitative High-Throughput drug screen in 47 multiple myeloma cell lines against the NCATS MIPE library collection: U266_ATCC cell viability assay (AID 1919864); note: nearly all actives have a fitted effect of over 35% in size
Summary of the method: as §1

[13] = Quantitative High-Throughput drug screen in 47 multiple myeloma cell lines against the NCATS MIPE library collection: XG1_PLB cell viability assay (AID 1919866); note: nearly all actives have a fitted effect of over 35% in size
Summary of the method: as §1

[14] = Quantitative High-Throughput drug screen in 47 multiple myeloma cell lines against the NCATS MIPE library collection: MM1S_ATCC cell viability assay (AID 1918980); note: nearly all actives have a fitted effect of over 45% in size
Summary of the method: as §1

[15] = Quantitative High-Throughput drug screen in 47 multiple myeloma cell lines against the NCATS MIPE library collection: KMS28PE_JCRB cell viability assay (AID 1918983); note: nearly all actives have a fitted effect of over 35% in size
Summary of the method: as §1

[16] = Quantitative High-Throughput drug screen in 47 multiple myeloma cell lines against the NCATS MIPE library collection: OCIMY5_PLB cell viability assay (AID 1918988); note: nearly all actives have a fitted effect of over 65% in size
Summary of the method: as §1

[17] = Quantitative High-Throughput drug screen in 47 multiple myeloma cell lines against the NCATS MIPE library collection: UTMC2_PLB cell viability assay (AID 1919868); note: nearly all actives have a fitted effect of over 55% in size
Summary of the method: as §1

[18] = Quantitative High-Throughput drug screen in 47 multiple myeloma cell lines against the NCATS MIPE library collection: MMM1_PLB cell viability assay (AID 1918976); note: nearly all actives have a fitted effect of over 35% in size
Summary of the method: as §1

[19] = Quantitative High-Throughput drug screen in 47 multiple myeloma cell lines against the NCATS MIPE library collection: MOLP8_DSMZ cell viability assay (AID 1918977); note: nearly all actives have a fitted effect of over 45% in size
Summary of the method: as §1
Potency is the fitted concentration of half-maximal effect.

O=C(c1ccc(OCCN2CCCCC2)cc1)c1c(-c2ccc(O)cc2)sc2cc(O)ccc12
inactive: Potency [3]
active: Potency [1] 20.9 µM | Potency [2] 23.5 µM | Potency [4] 5.9 µM | Potency [5] 26.4 µM | Potency [6] 20.9 µM | Potency [7] 16.6 µM

CC(C)C(=O)Nc1ccc([N+](=O)[O-])c(C(F)(F)F)c1
active: Potency [1] 8.33 µM | Potency [2] 1.87 µM | Potency [8] 3.72 µM | Potency [11] 2.96 µM | Potency [4] 8.33 µM | Potency [12] 4.69 µM | Potency [6] 1.05 µM | Potency [13] 1.87 µM | Potency [7] 3.32 µM
inactive: Potency [9] | Potency [10]

CC(C)NCC(O)COc1ccc(CCOCC2CC2)cc1 (stereo not drawn)
active: Potency [14] 16.6 µM | Potency [10] 5.9 µM
inactive: Potency [1] | Potency [2] | Potency [3] | Potency [8] | Potency [9] | Potency [15] | Potency [16] | Potency [4] | Potency [13] | Potency [17]

COc1ccccc1N1CCN(CC(O)COc2cccc3ccccc23)CC1 (stereo not drawn)
inactive: Potency [19] | Potency [2] | Potency [3] | Potency [9] | Potency [10] | viability [5] 119% | Potency [13] | Potency [7]
active: Potency [18] 6.62 µM | Potency [15] 13.2 µM | Potency [4] 14.8 µM

NCCS(=O)(=O)O
inactive: Potency [1] | Potency [2] | Potency [3] | Potency [14] | Potency [8] | Potency [9] | Potency [15] | Potency [10] | Potency [4] | viability [5] 109% | Potency [6] | Potency [13]

OCCN1CCN(CCCN2c3ccccc3Sc3ccc(C(F)(F)F)cc32)CC1
active: Potency [1] 20.9 µM | Potency [2] 20.9 µM | Potency [9] 18.7 µM | Potency [15] 18.7 µM | Potency [16] 20.9 µM | Potency [4] 20.9 µM | Potency [6] 23.5 µM | Potency [13] 20.9 µM | Potency [7] 16.6 µM

Cn1c(=O)c2[nH]cnc2n(C)c1=O
inactive: Potency [1] | Potency [19] | Potency [2] | Potency [9] | Potency [15] | Potency [10] | Potency [4] | viability [5] 104%
active: Potency [6] 26.4 µM

CN(Cc1cnc2nc(N)nc(N)c2n1)c1ccc(C(=O)N[C@@H](CCC(=O)O)C(=O)O)cc1
active: Potency [18] 18.7 µM | Potency [19] 6.62 µM | Potency [2] 2.35 µM | Potency [3] 4.18 µM | Potency [8] 0.935 µM | Potency [15] 16.6 µM | Potency [10] 0.0935 µM | Potency [5] 5.9 µM | Potency [6] 0.0469 µM | Potency [13] 0.0372 µM | Potency [7] 0.0662 µM | Potency [17] 0.166 µM
